Compounds with a hit are over-represented: about 3.2% of the library has one in this group of screens.
JMJD2E inh = blocks human JMJD2E demethylase activity; AID 2147; hit rate 1.6% among 230,000; JMJD2E catalytic domain, FDH-coupled NADH fluorescence (FDH is formaldehyde dehydrogenase); Potency, µM (doses to about 57.1 µM), inactives show top-dose activity change, negative = inhibition, actives largely listed as inhibitors; B2RXH2; active means well fitted inhibition curve with a large enough effect, not every such curve was filed as active; inconclusive means small, poorly fitted or top-dose-only effect, or another doubt; inactive means no such curve, though single readings can be large or run the other way;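 further: potency means the concentration at half of the fitted maximal effect; 0% = wells with enzyme and -100% = buffer wells without enzyme; nearly all actives have a fitted effect of over 50% in size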
CBFb-RUNX1 inh = inhibitors of human CBF-beta and RUNX1 interaction. Potency, µM (titrated, usually from 59.8 µM), for the others: at the top dose activity, negative = inhibition, most hits filed as inhibitors. AlphaScreen CBFb-His/RUNX1-biotin binding, biochemical. 230,000 tested, under 10 active. Q01196+Q13951; further: % of control where 0% means no effect
Target sequence (Q01196 whole entry, looked up): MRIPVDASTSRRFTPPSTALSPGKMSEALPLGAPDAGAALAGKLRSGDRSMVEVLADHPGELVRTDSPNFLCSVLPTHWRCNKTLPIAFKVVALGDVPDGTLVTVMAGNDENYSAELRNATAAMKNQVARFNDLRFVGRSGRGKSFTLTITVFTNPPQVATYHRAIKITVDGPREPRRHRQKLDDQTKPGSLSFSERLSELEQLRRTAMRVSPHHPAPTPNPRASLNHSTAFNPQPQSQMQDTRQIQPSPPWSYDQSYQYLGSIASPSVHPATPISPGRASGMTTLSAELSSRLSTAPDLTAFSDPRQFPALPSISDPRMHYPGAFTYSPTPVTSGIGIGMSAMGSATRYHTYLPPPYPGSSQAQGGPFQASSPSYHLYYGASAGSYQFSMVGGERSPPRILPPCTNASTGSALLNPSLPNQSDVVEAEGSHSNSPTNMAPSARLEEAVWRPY
Target sequence (Q13951 whole entry, looked up): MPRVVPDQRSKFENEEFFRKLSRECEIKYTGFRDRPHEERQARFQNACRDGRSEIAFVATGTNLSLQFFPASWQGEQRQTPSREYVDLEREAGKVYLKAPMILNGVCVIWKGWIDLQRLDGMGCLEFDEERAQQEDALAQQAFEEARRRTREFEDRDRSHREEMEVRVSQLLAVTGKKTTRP
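Room-temperature protein-protein interaction test with 30 nM each of His-tagged CBF-beta and biotinylated RUNX1, 15 min with compound, then 90 min with nickel plus streptavidin beads. Signal read in AlphaScreen mode.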
Tau ThT inhib = blocks human tau fibril formation measured by thioflavin T | Potency, µM (highest dose often 57.4 µM), for inactives: at the top dose activity, negative = inhibition, hits mostly inhibitors | P10636 | recombinant tau K18 P301L, heparin-induced fibrillization, ThT fluorescence | hit rate 2.1% among 270,000 | AID 1460; further: potency means the concentration at half of the fitted maximal effect; on the % scale 0 is the no-effect control and ±100 the full control effect; nearly all actives have a fitted effect of over 55% in size
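Recombinant human tau K18 fragment […] carrying P301L, 15 uM unlabeled plus 0.24 uM Alexa 594-labeled, was fibrillized with 20 uM heparin in 100 mM sodium acetate pH 7 for 6 hr at 37 C; 30 uM ThT fluorescence read after 1 hr.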
Lamin A splicing = LMNA splicing modulation. HeLa LMNA splicing GFP/RFP minigene ratio, 48 h. AID 1487. hit rate 0.01% among 200,000. Potency, µM (titrated, usually from 46.1 µM), for the others: at the highest dose ratio change, negative = inhibition, hits mostly inhibitors; active means well fitted inhibition curve with a large enough effect in the signal ratio, with a control signal flat, not every such curve was filed as active; inconclusive means small, poorly fitted or top-dose-only effect, or effect the other way, or a change in a side signal; the % refers to the signal ratio; further: potency means the concentration at half of the fitted maximal effect; on the % scale 0 is the no-effect control and ±100 the full control effect
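S3 HeLa cells stably expressing lamin A-EGFP splicing minigene plus DsRed2, 600 cells/well, 48 h compound exposure at 37C. Laser-scanning cytometry; analysed as GFP (500-530 nm)/RFP (575-640 nm) total intensity ratio; 0.5% DMSO vehicle.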
Tau fluor counter = counter-screen for tau fibril formation inhibitors. hit rate 0.93% among 280,000. tau K18 P301L (four-repeat tau fragment) Alexa594 fluorescence, heparin fibrillization. Potency, µM (top dose mostly 57.7 µM), without a hit: top-dose activity change, negative = decrease. AID 1463; further: potency means the concentration at half of the fitted maximal effect; on the % scale 0 is the no-effect control and ±100 the full control effect; nearly all actives have a fitted effect of over 55% in size
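Human K18 P301L tau (15 uM unlabeled plus 0.24 uM Alexa 594-labeled, final) in 100 mM sodium acetate pH 7 was mixed with compound and 20 uM heparin and incubated 6 hr at 37 C.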
Tau FP inhib = tau fibrillization inhibition (FP) | P10636 | K18 P301L tau heparin fibrillization, Alexa594 FP, 6 h | Potency, µM (titrated, usually from 57.7 µM), without a hit: top-dose activity, negative = inhibition, hits mostly inhibitors | hit rate 0.39% among 280,000 | AID 1468; further: potency means the concentration at half of the fitted maximal effect; on the % scale 0 is the no-effect control and ±100 the full control effect; nearly all actives have a fitted effect of over 55% in size
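FP of Alexa 594-tau after heparin (20 uM) induction. Substrate: human K18 P301L, 15 uM unlabeled, 0.24 uM labeled. Buffer 100 mM sodium acetate pH 7. 6 hr, 37 C.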
Numbers without * were called inactive; ? = inconclusive; nt = no result given; [ ] = remark or other dose. Unless noted, the call rests on the fitted dose curve; in most records, active means well fitted curve in the direction sought with a large enough effect; inconclusive means small, poorly fitted or top-dose-only effect, or another doubt; inactive means no such curve, though single readings can be large; an effect the other way counts as inactive or inconclusive.

SMILES	JMJD2E inh	CBFb-RUNX1 inh	Tau ThT inhib	Lamin A splicing	Tau fluor counter	Tau FP inhib
Cc1ccc(S(=O)(=O)C2CS(=O)(=O)CC2O)cc1 (centres undefined)	-1%	25%	6%	-6%	6%	7%
CCCCOc1ccc(-c2nn(-c3ccccc3)cc2C2NC(=O)NC(C)=C2C(=O)OCC)cc1 (centres undefined)	nt	nt	?	nt	-26%	-11%
O=C(COC(=O)CCN1C(=O)/C(=C\C=C\c2ccccc2)SC1=S)Nc1cc(F)ccc1F	-16%	?	6.3µM*	nt	?	1%
CCN(CC)CCNC(=O)c1ccc2nc(CCc3ccccc3)oc2c1	nt	nt	6%	3%[46 µM]	9%	2%
CCOC(=O)C1=C(C)N(c2ccc(C)cc2)C(=O)/C1=C\c1cccs1	-2%	-6%	16µM*	-3%	-25%	-18%
COC(=O)N/N=C/c1cn(Cc2ccccc2F)c2ccccc12	-2%	-1%	-17%	nt	?	?
CCOC(=O)C1=C(CC)Nc2ccccc2N=C1NC(=O)Nc1ccc(Cl)c(Cl)c1	-11%	-2%	?	?	?	13µM*
N#Cc1c(N)oc(-c2ccccc2)c1-c1ccccc1	-18%	14%	-20%	0%	-12%	-1%
O=C1c2cccc3cccc(c23)C(=O)N1OS(=O)(=O)c1ccc(Cl)cc1	?	6%	-7%	-12%	-9%	-12%
CCOc1ccc(NC(=S)Nc2ccc(C)c([N+](=O)[O-])c2)cc1	-2%	-8%	?	-6%	32µM*[quencher]	-4%
CCCOC(=O)C1=C(C)N(C)C(=O)NC1c1cc2c(cc1[N+](=O)[O-])OCO2 (centres undefined)	-14%	-6%	-14%	-11%[9.22 µM]	-8%	11%
COc1ccc(C(=O)C(C)Oc2cccc(NC(=O)c3cccc([N+](=O)[O-])c3)c2)cc1 (centres undefined)	7%	4%	-11%	?	3.5µM*[quencher]	-3%
O=C(N/N=C/c1c[nH]c2ccccc12)c1cc(-c2ccc(-c3ccccc3)cc2)n[nH]1	?	-7%	?	13%	13µM*[quencher]	5%
N#Cc1c(N)nc(SCC(=O)C23CC4CC(CC(C4)C2)C3)c(C#N)c1-c1ccc(Cl)cc1	3.5µM*	4%	-8%	4%	-12%	-7%
CCN(CC)c1nc(N)c2c(N)nc3c(c2c1C#N)CC(c1ccccc1)O3 (centres undefined)	?	0%	?	?	32µM*[quencher]	12%
C#CCOc1c(Br)cc(C2C(C(=O)OC)=C(C)NC3=C2C(=O)c2ccccc23)cc1OCC (centres undefined)	nt	nt	6.3µM*	nt	3.5µM*[quencher]	?
CCCCn1c(NC(=O)c2ccco2)c(S(=O)(=O)c2ccc(C)cc2)c2nc3ccccc3nc21	?	0%	16µM*	?	?	?
CCCCNC(=O)NS(=O)(=O)c1ccc(C(=O)O)cc1	nt	8%	nt	nt	nt	nt
CCc1cc[n+](/C(C(=S)Nc2cccc(C)c2)=C(/[O-])c2ccc(C)c([N+](=O)[O-])c2)cc1	-12%	-16%	?	-5%	-17%	12%
Cc1cc2ccccn2c1C(=O)c1ccc(N/N=C/c2ccc(C(=O)O)cc2)c([N+](=O)[O-])c1	-17%	-2%	3.2µM*	nt	-28%	-6%
CC(=O)N1CCN(c2ccc(NC(=O)c3ccc(C(C)(C)C)cc3)cc2)CC1	1%	12%	3.5µM*	-17%	?	1%
O.O.[Mn].[Mn].[Mn].[OH-].[OH-]	nt	12%	nt	nt	nt	nt
N/C(=N\OC(=O)c1ccc(Cl)c([N+](=O)[O-])c1)c1ccccn1	-13%	2%	8.9µM*	nt	?	-7%
CCOC(=O)c1sc(NC(=O)CSc2nc(C)cc(-c3ccccc3)n2)c(C#N)c1C	-6%	3%	35µM*	-8%	?	?
O=C(CSc1ccccc1)N/N=C/c1ccccc1O	?	0%	1%	nt	-15%	-5%
SMILES	JMJD2E inh	CBFb-RUNX1 inh	Tau ThT inhib	Lamin A splicing	Tau fluor counter	Tau FP inhib
CCN(CC)c1ccc(/C=N/NC(=O)Cc2cccs2)c(O)c1	-17%	-4%	?	?	13µM*[quencher]	13%
CC1(OC(=O)c2cccs2)C(=O)C=C2C=C(c3ccc(C#N)cc3)OC=C2C1=O (centres undefined)	0%	7%	28µM*	nt	-12%	?
CC(C)c1ccc(NC(=O)CSc2nc(=O)n(Cc3cccnc3)c3c2CCC3)cc1	nt	nt	-14%	?	-3%	2%
Cc1cc(C)c2nc(NNC(=O)c3ccc(S(=O)(=O)N4CC(C)CC(C)C4)cc3)sc2c1 (centres undefined)	?	-2%[2.36 µM]	?	?	?	-16%
CC(C)OC(=O)C(=O)NNc1ccccc1	-9%	-5%	8%	0%	6%	10%
O=S(=O)(NCCNS(=O)(=O)c1cccs1)c1cccs1	-1%	0%	7%	-2%	6%	2%
N#CC1=C2SCN(Cc3ccco3)CN2C(=O)CC1c1c(F)cccc1Cl (centres undefined)	?	-2%	7.1µM*	0%	-29%	?
COc1ccc(-c2nc(SCC(=O)Nc3nccs3)c(-c3ccc(Cl)cc3)[nH]2)cc1	2%	-3%[2.36 µM]	3%	3%	0%	5%
COc1ccc(-c2[nH]c(-c3ccc(SC)cc3)nc2SCC(=O)Nc2nccs2)cc1	?	0%	?	4%	7.1µM*[quencher]	8%
Clc1ccc(Nc2nc(-c3cccnc3)cs2)cc1	-2%	-1%	?	10%	?	9%
Cc1cnc(CNc2nc(-c3ccccc3Cl)nc3ccccc23)cn1	nt	nt	nt	12%	nt	nt
COc1cccc(/C=N/N2CCOCC2)c1O	1%	-1%	-13%	-8%	0%	1%
NNc1nc2c(F)cccc2s1	-12%	-10%	16µM*	-15%	18µM*[quencher]	?
O=C(CCl)Nc1cccc(S(=O)(=O)NC2=NCCC2)c1	-8%	-7%	nt	nt	-7%	-9%
COc1ccccc1N1C(=O)CC(Nc2ccc(N3CCOCC3)cc2)C1=O (centres undefined)	?	?	28µM*	10%	-20%	-7%
COC(=O)c1ccc(-c2ccc(/C=N/NC(=O)Cc3nnc(N)s3)o2)cc1	?	-13%	7.9µM*	nt	-16%	6%
O=C(Nc1cc(Cl)cc(Cl)c1)c1cccc(OC(F)F)c1	-6%	7%	?	?	?	20µM*
Cc1ccc(/C=C\c2nccc3c2[nH]c2ccccc23)cc1	?	?	?	-3%[46 µM]	11µM*[quencher]	-15%
Nc1nonc1C(=O)NCCN=Cc1cc(Cc2ccccc2)cc(Br)c1O	1%	3%	28µM*	?	?	?
C(=C\c1nccc2c1[nH]c1ccccc12)/c1ccccc1	?	?	?	nt	20µM*[quencher]	-19%
